Screening data deposited in PubChem by several laboratories.
A selection: hits, their analogues and other compounds. The true share with any hit is near 27%.
Cav32 inh: inhibitors of human Cav3.2 T-type calcium channel; Cav3.2-expressing cells, Fluo-4 calcium fluorescence FDSS; stronger effect = lower value; O95180; actives 4% (n = 100,000); B-score at 10 µM;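 active means single-dose well whose peak fluorescence ratio is a statistical outlier from its plate by either plate-standardised score or position-corrected B-score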
CYP2C19 act: cytochrome P450 2C19 (human) activation | recombinant CYP2C19, luciferin-H EGE luminescence; stronger effect = higher value; 0 = fully inhibited enzyme, 1 = untreated enzyme | P33261 | 96,000 tested, under 10 active | activation factor at 5 µM;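 active means activation factor of at least 2 at 5 µM in the primary screen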
CYP2C9 inhib: blocks human cytochrome P450 2C9; CYP2C9 Supersomes, luciferin-H conversion, luminescence; inhibition, % at 5 µM; actives 20% (n = 96,000); AID 777;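 active means blocking of liver enzyme CYP2C9 beyond about 50% at 5 µM, limit read from the data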
Pyk2 oligo antag: antagonists of human Pyk2 oligomerization; Q14289; AID 1347419; Q293 cells, Pyk2 FERM NanoBiT luminescence; stronger effect = lower value; z-score (the deposit names both 25 µM and 10 µM); actives 0.83% (n = 99,000);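 active means Z-score of -3 or lower, scaled per plate to the spread of control and sample wells; inactive means z-score above -3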;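 further: negative z-score means lost luminescence so less FERM oligomerization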
Target sequence (Q14289 whole entry, looked up): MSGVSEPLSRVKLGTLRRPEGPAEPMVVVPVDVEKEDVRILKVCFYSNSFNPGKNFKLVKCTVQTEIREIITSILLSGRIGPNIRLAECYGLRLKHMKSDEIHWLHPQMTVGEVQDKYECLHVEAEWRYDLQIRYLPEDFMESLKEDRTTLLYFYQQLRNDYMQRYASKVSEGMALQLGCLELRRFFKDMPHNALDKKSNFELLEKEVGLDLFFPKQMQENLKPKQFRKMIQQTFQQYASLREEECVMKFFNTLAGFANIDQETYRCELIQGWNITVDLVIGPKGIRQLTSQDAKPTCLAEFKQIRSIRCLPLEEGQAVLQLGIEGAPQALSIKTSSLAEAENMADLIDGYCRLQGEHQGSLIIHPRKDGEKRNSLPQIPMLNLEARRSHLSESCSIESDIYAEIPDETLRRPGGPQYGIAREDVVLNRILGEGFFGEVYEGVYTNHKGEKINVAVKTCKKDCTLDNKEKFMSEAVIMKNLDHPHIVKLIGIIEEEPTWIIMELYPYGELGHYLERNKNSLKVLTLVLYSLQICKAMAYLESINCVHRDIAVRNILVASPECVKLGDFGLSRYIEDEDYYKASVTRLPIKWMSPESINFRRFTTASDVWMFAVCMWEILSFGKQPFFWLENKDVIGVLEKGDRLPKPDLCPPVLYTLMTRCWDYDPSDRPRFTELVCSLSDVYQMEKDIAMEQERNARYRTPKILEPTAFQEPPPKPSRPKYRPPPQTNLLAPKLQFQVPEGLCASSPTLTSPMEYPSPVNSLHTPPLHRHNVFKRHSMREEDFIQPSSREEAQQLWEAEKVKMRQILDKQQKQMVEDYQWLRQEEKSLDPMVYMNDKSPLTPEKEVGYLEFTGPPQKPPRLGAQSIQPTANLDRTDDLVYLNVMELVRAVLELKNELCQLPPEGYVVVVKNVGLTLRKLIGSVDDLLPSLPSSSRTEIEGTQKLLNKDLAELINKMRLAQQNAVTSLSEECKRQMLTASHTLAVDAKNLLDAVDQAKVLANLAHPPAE
CYP2C9 activ: increases human cytochrome P450 2C9 activity; recombinant CYP2C9, luciferin-H conversion, luminescence; stronger effect = higher value; factor 1 = untreated enzyme, 0 = blocked; activation factor at 5 µM; AID 1024; actives 1.4% (n = 96,000);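 active means activation factor of 2 or more for CYP2C9 at a 5 µM dose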
CYP2C19 inhib: inhibitors of human CYP2C19. actives 21% (n = 96,000). CYP2C19 Supersomes, luciferin-H EGE luminescence, 30 min. AID 778. P33261. inhibition, % at 5 µM;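 active means CYP2C19 inhibition above a set limit at 5 µM in the primary screen, cut at about 50% in these data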
Numbers stand for hits; i = inactive; nt = no result given.

SMILES	Cav32 inh	CYP2C19 act	CYP2C9 inhib	Pyk2 oligo antag	CYP2C9 activ	CYP2C19 inhib
CC(C)c1ccc(/C=N/n2nnnc2Nc2ccccc2)cc1	i	i	i	i	i	i
CNC(=O)COc1ncnc2sc(C)c(C)c12	i	i	i	i	i	i
Cc1cc(C)c(S(=O)(=O)c2ccccc2C)c(OCC(C)(C)C)n1	i	i	i	i	i	i
Fc1ccccc1NC(=S)NNc1ncc(C(F)(F)F)cc1Cl	nt	i	87	i	i	55
COc1ccc2[nH]c(=O)c(COC(=O)c3ccco3)cc2c1	nt	i	i	i	i	i
COc1cccc2cc(C(=O)N3CCc4ccccc43)c(=O)oc12	i	i	i	-3.04	i	68.1
COc1ccccc1Oc1nnnn1-c1ccc(C(N)=O)cc1	i	i	i	i	i	i
O=c1c2c(-c3ccccc3)csc2ncn1/N=C/c1c2ccccc2cc2ccccc12	i	i	85	i	i	i
CCOc1ccc(-c2nnc3ccc(SCC(=O)N4CCCCC4)nn23)cc1	i	i	i	nt	i	i
O=C1C=C(O)CC(c2ccco2)C1 (stereo unspecified)	i	nt	nt	i	nt	nt
COc1ccccc1C1C=C(c2ccc(C)cc2)Nc2nnnn21 (stereo unspecified)	i	i	70.8	i	i	85.2
COCCOC(=O)C1=C(C)NC2=C(C(=O)CCC2)C1c1cc2c(cc1Br)OCO2 (stereo unspecified)	i	i	79	i	i	96
CCCCn1c(SCC(=O)Nc2cc(C)on2)nnc1-c1ccco1	i	i	i	i	i	i
Cc1c(/C=N/n2cnnc2)c2ccccc2n1CCOc1ccccc1	i	i	i	i	i	79.0
O=C(O)CCc1ccc(S(=O)(=O)NCCc2ccccc2)cc1	i	i	i	i	i	i
CO/N=C/NC(=O)NOCc1ncc(C(F)(F)F)cc1Cl	i	i	i	i	i	i
COc1ccc2c(c1)OC(O)(C(F)F)CC2=O (stereo unspecified)	nt	i	i	i	i	i
Cc1nc2nc(-c3ccc(Cl)cc3)[nH]n2c(=O)c1C	i	i	i	nt	i	i
COC(=O)COc1ccc(-c2nn(C)c(=O)c3ccccc23)cc1	i	i	i	i	i	i
N#Cc1c(NC(=O)CSc2ncnc3sccc23)oc(-c2ccco2)c1-c1ccco1	i	i	84	i	i	i
CCc1nnc(NC(=O)CSc2nnc(-c3ccccc3O)n2-c2ccc(C)cc2C)s1	-9	i	i	-3.8	i	i
FC(F)(F)c1cccc(NC(=S)NCCc2ccccn2)c1	i	i	i	i	i	i
c1cnc2c(OCc3nc4ccccc4[nH]3)cccc2c1	i	i	i	i	i	94.8
CCC(C(=O)N1CCc2ccccc2C1)n1nc(C)n2c(cc3occc32)c1=O (stereo unspecified)	i	i	69	i	i	68
O=C(O)CCC(=O)N1CC=C(c2ccccc2)CC1	nt	i	i	i	i	i
SMILES	Cav32 inh	CYP2C19 act	CYP2C9 inhib	Pyk2 oligo antag	CYP2C9 activ	CYP2C19 inhib
COc1cc(NC(=O)c2c3c(nc4ccccc24)CCC3)cc(OC)c1	i	i	i	i	i	i
CCc1ccc(-c2nc(CN3CCC(C(=O)NCCN(CC)c4ccccc4)CC3)c(C)o2)cc1	-7.5	i	i	i	i	i
Cc1ccc(Oc2ccc(S(=O)(=O)N3CCOCC3)cc2C(N)=O)c(-n2nc3ccccc3n2)c1	nt	i	i	i	i	i
CCS(=O)CCSc1nc2ccccc2s1 (stereo unspecified)	i	i	i	i	i	i
CCOc1ccc(C2C(C#N)=C(N)SC(N)=C2C#N)c(OCC)c1	i	i	i	i	i	i
O=C(Cc1ccccc1)Nc1cccc(N2CCCC2)c1	i	i	77	i	i	i
COc1ccc(NC(=O)CSc2nnc(-c3cccs3)n2-c2ccccc2)cc1	i	i	i	i	i	i
CCCC(C(=O)NCc1ccco1)N(C(=O)CNS(=O)(=O)c1ccc(Cl)cc1)C1CCCC1 (stereo unspecified)	-8.4	i	80	i	i	92
COc1ccc(Cl)cc1NC(=O)CN(C1CCCCC1)S(C)(=O)=O	-4.31	i	90.4	i	i	98.7
CCS(=O)(=O)N1CCC(NC(C)=O)(c2ccccc2)CC1	i	i	i	i	i	i
Cc1nnc(SCC(=O)Nc2sc3c(c2C(N)=O)CCCC3)[nH]c1=O	i	i	69	i	i	i
Cn1cnc2c1c(=O)n(CC(O)CO)c(=O)n2C (stereo unspecified)	i	i	i	i	i	i
Cc1nnc(SCC(=O)Nc2ccccc2)n1CCc1ccccc1	i	i	i	i	i	i
COC(=O)c1ccccc1S(=O)(=O)N(CCCO)Cc1cc2c(C)ccc(C)c2[nH]c1=O	i	i	84	i	i	54
COc1ccc(NC(=O)C2CCCN(S(=O)(=O)c3ccc4c(c3)oc(=O)n4C)C2)c(OC)c1 (stereo unspecified)	i	i	i	nt	i	51
COc1cc(C(Nc2ccc3c(c2)OCO3)C(=O)NC2CCCCC2)cc(OC)c1OC (stereo unspecified)	i	i	i	i	i	74
COc1ccc(C2C(C#N)=C(N)OC3=C2C(=O)CC(C)(C)C3)c([N+](=O)[O-])c1OC (stereo unspecified)	i	i	71	i	i	i
CCOc1ccc(C(=O)c2ccc(OCC)c(N)c2)cc1N	i	i	i	i	i	76
CSc1cccc(NC(=O)CSc2ccc(Cl)cc2)c1	i	i	i	i	i	60.6
O=C(CN1CCN(C(=O)c2cccc(F)c2)CC1)NC1CCCCC1	i	i	i	nt	i	i
CC(C)Nc1nc(NC(C)C)nc(SCCOC(=O)Nc2ccc(Cl)cc2Cl)n1	nt	nt	nt	i	nt	nt
CCSc1nc2c(c(=O)[nH]1)C(c1ccncc1)C(C(=O)OC(C)C)=C(C)N2 (stereo unspecified)	i	i	57	i	i	90
COCC(=O)N1CCCN(c2nc3c(C)cccc3cc2C#N)CC1	i	i	i	i	i	64
Cc1cc(C(=O)Nc2sc3c(c2C#N)CCCC3)no1	i	nt	nt	i	nt	nt
COc1cc(Cn2c(-c3nonc3N)nc3ccccc32)ccc1C	i	i	74	i	i	i
SMILES	Cav32 inh	CYP2C19 act	CYP2C9 inhib	Pyk2 oligo antag	CYP2C9 activ	CYP2C19 inhib
CCOC(=O)C1=C(C)N(Cc2ccccc2)C(=O)NC1c1ccc(OC)cc1 (stereo unspecified)	-5.83	nt	nt	i	nt	nt
CCOc1ccc(C2CC(c3cccc(C)c3)n3ncnc3N2)cc1 (stereo unspecified)	i	i	54	nt	i	85
CCC(C)NC(=O)C1CCC(=O)N(c2ccc3c(c2)OCO3)C1c1ccc(OC)cc1 (stereo unspecified)	i	i	i	nt	i	i
O=C(COc1ccc(Cl)cc1Cl)NCc1ccncc1	i	i	95	i	i	100
CCOc1ccc(CCNC(=O)CCN2C(=O)COc3ccccc32)cc1OCC	i	i	i	i	i	i
COC(=O)C1=C(C)N(Cc2ccc(C)cc2)C(=O)C1	i	i	i	i	i	i
CN1CCN(C/C(=C2/N=C(c3ccccc3)OC2=O)N(C)C)CC1	i	i	i	i	i	i
